Laboratory results: PubChem BioAssay (NCI)
This is part of a sample that, as a whole, favours compounds with a hit. Of some 79,000 tested, about 15% had one in any assay. Active and inactive are the calls of the source. No stated cut-off is given here; in the data, active means growth inhibition above about 70%; inactive means the rest.

Legend:
[1] = NCI Yeast Anticancer Drug Screen. Data for the rad52 strain (AID 147);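 further: 0% = growth of vehicle-treated control cultures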; details: S. cerevisiae rad52 mutant growth inhibition, hits give high values
In short: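 Genetically altered yeast (DNA damage repair defect) treated with compound; inhibition calculated relative to vehicle.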

[2] = NCI Yeast Anticancer Drug Screen. Data for the wt1 strain (AID 149);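 further: 0% = growth of vehicle-treated wt1 cultures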; details: S. cerevisiae wt1 strain (SPY 50644) growth inhibition, hits give high values
In short: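 wt1 strain grown with compound or vehicle; inhibition taken from the growth difference.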

[3] = NCI Yeast Anticancer Drug Screen. Data for the rad50EPP+ strain (AID 151);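 further: 0% = growth of vehicle-treated control cultures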; details: S. cerevisiae rad50 mutant strain, hits give high values
In short: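 Strain rad50EPP+; compound exposure; % growth inhibition vs vehicle.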

[4] = NCI Yeast Anticancer Drug Screen. Data for the mgt1 strain (AID 153); details: S. cerevisiae mgt1 mutant growth inhibition, hits give high values
In short: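 Read-out: yeast growth inhibition vs vehicle control. Strain mgt1, drawn from a panel altered in DNA damage repair or cell cycle control.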

[5] = NCI Yeast Anticancer Drug Screen. Data for the rad50 strain (AID 155);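 further: 0% = growth of vehicle-only cultures of the same strain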; details: S. cerevisiae rad50 strain growth inhibition, hits give high values
In short: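 DNA repair mutant yeast, compound exposure, growth read-out; inhibition is taken relative to vehicle.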

[6] = NCI Yeast Anticancer Drug Screen. Data for the mec2-1 strain (AID 157); details: S. cerevisiae mec2-1 strain, hits give high values
In short: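 Cells of the genetically defined mec2-1 yeast strain are incubated with test compound. Inhibition of growth is calculated against vehicle-treated controls.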

[7] = NCI Yeast Anticancer Drug Screen. Data for the rad14 strain (AID 159);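 further: 0% = growth of vehicle-treated control cultures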; details: S. cerevisiae rad14 strain growth inhibition, hits give high values
In short: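 DNA repair-defective yeast, compound-exposed; % growth inhibition derived by comparison with vehicle-treated controls.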

[8] = NCI Yeast Anticancer Drug Screen. Data for the sgs1 mgt1 strain (AID 161);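 further: 0% = growth of cultures given vehicle only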; details: S. cerevisiae sgs1 mgt1 strain, hits give high values
In short: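 Mutant yeast exposed to compound; growth scored against vehicle-only wells.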

[9] = NCI Yeast Anticancer Drug Screen. Data for the CLN2oe strain (AID 163);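 further: 0% = growth of vehicle-only control cultures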; details: S. cerevisiae CLN2oe strain, hits give high values
In short: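 Strain altered in cell-cycle control, incubated with compound; growth compared to solvent-treated controls.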

[10] = NCI Yeast Anticancer Drug Screen. Data for the cln2 rad14 strain (AID 165);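 further: 0% = growth equal to vehicle treated cultures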; details: S. cerevisiae cln2 rad14 strain, hits give high values
In short: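 The screen exposed genetically defined yeast (cln2 rad14) to test compounds and scored growth inhibition relative to vehicle-treated controls.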

[11] = NCI Yeast Anticancer Drug Screen. Data for the bub3 strain (AID 167); details: S. cerevisiae bub3 mutant strain, hits give high values
In short: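 In this screen, a yeast mutant lacking normal mitotic checkpoint function is challenged with compound. Relative growth versus vehicle gives the inhibition value.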

[12] = NCI Yeast Anticancer Drug Screen. Data for the wt2 strain (AID 169);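 further: 0% = growth of vehicle-treated yeast cultures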; details: S. cerevisiae wt2 strain growth inhibition, hits give high values
In short: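 Steps: yeast strain treated with compound; growth recorded; inhibition calculated relative to cultures given vehicle alone.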

[13] = NCI Yeast Anticancer Drug Screen. Data for the mlh1 strain (AID 171);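 further: 0% = growth of vehicle-treated control cultures of the same strain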; details: S. cerevisiae mlh1 strain growth inhibition, hits give high values
In short: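 Yeast screen: mutant strain plus compound, growth scored against vehicle control wells.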

[14] = NCI Yeast Anticancer Drug Screen. Data for the sgs1 strain (AID 173);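 further: 0% = growth of vehicle-only control cultures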; details: S. cerevisiae sgs1 mutant, hits give high values
In short: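 Inhibition of yeast growth served as the measure. The mutant strain was treated with each compound, and growth was normalised to cultures receiving vehicle alone.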

[15] = NCI Yeast Anticancer Drug Screen. Data for the mlh1 rad18 strain (AID 175); details: S. cerevisiae mlh1 rad18 strain growth inhibition, hits give high values
In short: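 Compound-treated yeast growth, normalised to vehicle controls. Strain bears defined DNA repair mutations.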

[16] = NCI Yeast Anticancer Drug Screen. Data for the rad18 strain (AID 177); details: S. cerevisiae rad18 mutant growth inhibition, hits give high values
In short: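 Inhibition values reflect reduced yeast growth compared with vehicle-treated controls, using a strain engineered with a DNA damage repair defect.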

[17] = at 5.0 µM (retest, dose inferred, filed as 0.5)
[18] = at 50.0 µM (retest, dose inferred, filed as 5.0)

Measured: growth inhibition

CC(C)(C)c1ccc2c(c1)C(=O)c1ccccc1C2=O
active: [11]; at 33.0 µM 78% | [11]; [18] 85% | [11]; at 50.0 µM 89% | [11]; at 100.0 µM 91%
inactive: [1]; at 1.2 µM -9% | [1]; at 3.7 µM -13% | [1]; at 11.0 µM -15% | [1]; at 33.0 µM -6% | [1]; at 100.0 µM 4% | [2]; at 1.2 µM 0% | [2]; at 3.7 µM 12% | [2]; at 11.0 µM 14% | [2]; at 33.0 µM 12% | [2]; at 100.0 µM 15% | [3]; at 1.2 µM -9% | [3]; at 3.7 µM -1% | [3]; at 11.0 µM 18% | [3]; at 33.0 µM 27% | [3]; at 100.0 µM 28% | [4]; at 1.2 µM -3% | [4]; at 3.7 µM -9% | [4]; at 11.0 µM -7% | [4]; at 33.0 µM -7% | [4]; at 100.0 µM -4% | [5]; at 1.2 µM -17% | [5]; at 3.7 µM -18% | [5]; [17] 14% | [5]; at 11.0 µM -19% | [5]; at 33.0 µM 8% | [5]; [18] 5% | [5]; at 50.0 µM -2.85% | [5]; at 100.0 µM 6% | [6]; at 1.2 µM -6% | [6]; at 3.7 µM -6% | [6]; [17] 8% | [6]; at 11.0 µM -6% | [6]; at 33.0 µM -9% | [6]; [18] 8% | [6]; at 50.0 µM -17.9% | [6]; at 100.0 µM -5% | [7]; at 1.2 µM 1% | [7]; at 3.7 µM -13% | [7]; at 11.0 µM -6% | [7]; at 33.0 µM 2% | [7]; at 100.0 µM 13% | [8]; [17] 9% | [8]; [18] 20% | [8]; at 50.0 µM 0.45% | [9]; at 1.2 µM -11% | [9]; at 3.7 µM -12% | [9]; at 11.0 µM -14% | [9]; at 33.0 µM -13% | [9]; at 100.0 µM -12% | [10]; [17] -7% | [10]; [18] 0% | [10]; at 50.0 µM -6.45% | [11]; at 1.2 µM 4% | [11]; at 3.7 µM 24% | [11]; [17] 25% | [11]; at 11.0 µM 65% | [12]; at 1.2 µM 1% | [12]; at 3.7 µM 6% | [12]; at 11.0 µM 10% | [12]; at 33.0 µM 10% | [12]; at 100.0 µM 25% | [13]; at 1.2 µM -15% | [13]; at 3.7 µM -10% | [13]; at 11.0 µM -10% | [13]; at 33.0 µM -10% | [13]; at 100.0 µM 12% | [14]; at 1.2 µM -13% | [14]; at 3.7 µM -7% | [14]; at 11.0 µM 0% | [14]; at 33.0 µM 5% | [14]; at 100.0 µM 17% | [15]; [17] 5% | [15]; [18] 26% | [15]; at 50.0 µM -4.9% | [16]; at 1.2 µM -11% | [16]; at 3.7 µM -9% | [16]; at 11.0 µM -6% | [16]; at 33.0 µM -6% | [16]; at 100.0 µM -14%
